# From PubChem BioAssay (NCATS)
# Several values for one entry are separate records, joined by “and”; a condition that tells them apart may be missing. Equal values may be shown once. Results filed as inconclusive are left out. Entries that show only a call come without a potency. Activity calls are given as the source filed them. Unless noted, the call rests on the fitted dose curve; in most records, active means well fitted curve in the direction sought with a large enough effect; inconclusive means small, poorly fitted or top-dose-only effect, or another doubt; inactive means no such curve, though single readings can be large; an effect the other way counts as inactive or inconclusive.
# Tests used:
# [1] = AP1 Signaling Pathway (AID 357; active means well fitted curve in either direction with a large enough effect, not every such curve was filed as active)
# In short: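 ME-180 cells with beta-lactamase reporter under AP-1 response element, stimulated with EC50 EGF; compounds tested in titration series, 5 h at 37 °C. CCF4 substrate added 2.5 h at room temperature; 460/530 nm emission ratio gave %activity and AC50.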
# [2] = target: Cytochrome P450 1A2 (Homo sapiens) (UniProt P05177); assay: p450-cyp1a2 (AID 410; calls by dose curve)
# Cytochrome P450 1A2 (Homo sapiens), sequence (P05177 whole entry, looked up): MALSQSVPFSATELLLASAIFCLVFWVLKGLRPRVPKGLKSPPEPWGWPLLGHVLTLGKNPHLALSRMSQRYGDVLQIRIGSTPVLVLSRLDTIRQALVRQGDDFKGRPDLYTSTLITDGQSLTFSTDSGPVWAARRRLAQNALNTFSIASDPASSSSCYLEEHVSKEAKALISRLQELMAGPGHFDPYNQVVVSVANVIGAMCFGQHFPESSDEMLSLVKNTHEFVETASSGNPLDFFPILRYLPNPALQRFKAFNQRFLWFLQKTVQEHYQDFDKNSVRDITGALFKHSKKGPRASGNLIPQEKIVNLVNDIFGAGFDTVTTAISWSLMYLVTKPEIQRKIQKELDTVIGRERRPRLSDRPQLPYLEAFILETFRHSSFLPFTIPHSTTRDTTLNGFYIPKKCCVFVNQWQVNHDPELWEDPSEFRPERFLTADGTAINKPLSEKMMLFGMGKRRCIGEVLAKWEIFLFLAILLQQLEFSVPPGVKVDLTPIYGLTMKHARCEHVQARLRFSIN
# In short: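 Read-out is luminescence from luciferin produced by CYP1A2 demethylation of Luciferin-ME (100uM, at Km). Detection reagent stopped the 60 min NADPH-dependent reaction; signals were normalized to 57 uM furafylline.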
# [3] = Stat Signaling Pathway (AID 446; active means well fitted curve in either direction with a large enough effect, not every such curve was filed as active;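 further: ME-180 cervical cancer cells given 40 pM IL-6 alongside compound; SIE-controlled beta-lactamase reporter measured as 460/530 nm FRET emission ratio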)
# In short: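 Emission at 460 and 530 nm (excitation 405 nm) reports SIE-controlled beta-lactamase in ME-180 cells. Cells received compound with 40 pM IL-6 for 5 hrs at 37 C; data scaled between 300 pM IL-6 and 125 nM JAK-inhibitor controls.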
# [4] = target: Glucocorticoid receptor (Homo sapiens) (UniProt P04150); assay: GR-GFP Redistribution (AID 450;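 active means compounds whose dose series gives a full or clear partial fitted curve of increased nuclear translocation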; further: potency means the concentration at half of the fitted maximal effect); conditions: U2OS GR-GFP nuclear translocation, laser cytometry, 2 h
# Glucocorticoid receptor (Homo sapiens), sequence (P04150 whole entry, looked up, the tested form may be a part): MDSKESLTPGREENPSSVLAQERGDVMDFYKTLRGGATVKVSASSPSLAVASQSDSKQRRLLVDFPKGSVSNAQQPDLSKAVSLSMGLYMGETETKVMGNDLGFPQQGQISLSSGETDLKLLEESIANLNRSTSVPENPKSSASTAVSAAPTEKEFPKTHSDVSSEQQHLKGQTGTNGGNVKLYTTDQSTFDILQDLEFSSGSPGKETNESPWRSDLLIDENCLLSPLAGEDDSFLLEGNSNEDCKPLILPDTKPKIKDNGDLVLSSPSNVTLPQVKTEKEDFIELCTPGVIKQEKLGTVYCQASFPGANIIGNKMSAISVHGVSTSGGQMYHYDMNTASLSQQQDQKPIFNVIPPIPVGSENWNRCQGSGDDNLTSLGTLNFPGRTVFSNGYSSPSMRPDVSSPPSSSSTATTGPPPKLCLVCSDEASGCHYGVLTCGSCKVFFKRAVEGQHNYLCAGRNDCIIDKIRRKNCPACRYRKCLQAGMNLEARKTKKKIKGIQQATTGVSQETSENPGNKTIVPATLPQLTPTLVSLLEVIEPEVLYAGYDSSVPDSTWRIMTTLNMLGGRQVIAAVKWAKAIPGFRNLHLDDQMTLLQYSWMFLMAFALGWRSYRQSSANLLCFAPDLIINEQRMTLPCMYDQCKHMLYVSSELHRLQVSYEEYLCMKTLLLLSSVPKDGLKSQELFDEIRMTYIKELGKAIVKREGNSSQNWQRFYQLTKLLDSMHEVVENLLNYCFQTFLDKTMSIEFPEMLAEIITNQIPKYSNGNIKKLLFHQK
# [5] = target: Glucocorticoid receptor (Homo sapiens) (UniProt P04150); assay: GR-EFC Redistribution (AID 451; calls by dose curve; further: potency means the concentration at half of the fitted maximal effect); conditions: CHO-K1 GR-EFC translocation, beta-gal luminescence, 2 h
# In short: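 Translocation of GR-ED fusion to nuclear EA restores b-gal, read by luminescence after 1 h room-temperature detection. Engineered CHO-K1 biosensor cells, 1,000/well, exposed 2 h at 37 C to titrations up to 46 uM final.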
# [6] = target: Mitogen-activated protein kinase 10 (Mus musculus) (UniProt Q61831); assay: JNK3 AlphaScreen Assay (AID 530; active means well fitted curve in either direction with a large enough effect, not every such curve was filed as active;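 further: kinase came from lysate of stimulated human HepG2 cells; signal reports phosphorylation of biotinylated GST-cJun 1-79 at Ser73 with 10 µM ATP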)
# In short: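 Kinase buffer: 20 mM Tris-HCl pH 7.6, 10 mM MgCl2, 1 mM DTT, 0.1 mM Na3VO4, 0.01% Tween-20; ATP 10 uM. Substrate biotin-GST-cJun(1-79), enzyme from activated HepG2 lysates. Detection by Ser73 phospho-antibody AlphaScreen.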
# [7] = target: 3',5'-cyclic-AMP phosphodiesterase 4B (Homo sapiens) (UniProt Q07343); assay: qHTS Assay for Inhibitors of PDE-IV (AID 607; active means well fitted activation curve with a large enough effect in the main read-out, with a control signal flat, not every such curve was filed as active)
# 3',5'-cyclic-AMP phosphodiesterase 4B (Homo sapiens), sequence (Q07343 whole entry, looked up): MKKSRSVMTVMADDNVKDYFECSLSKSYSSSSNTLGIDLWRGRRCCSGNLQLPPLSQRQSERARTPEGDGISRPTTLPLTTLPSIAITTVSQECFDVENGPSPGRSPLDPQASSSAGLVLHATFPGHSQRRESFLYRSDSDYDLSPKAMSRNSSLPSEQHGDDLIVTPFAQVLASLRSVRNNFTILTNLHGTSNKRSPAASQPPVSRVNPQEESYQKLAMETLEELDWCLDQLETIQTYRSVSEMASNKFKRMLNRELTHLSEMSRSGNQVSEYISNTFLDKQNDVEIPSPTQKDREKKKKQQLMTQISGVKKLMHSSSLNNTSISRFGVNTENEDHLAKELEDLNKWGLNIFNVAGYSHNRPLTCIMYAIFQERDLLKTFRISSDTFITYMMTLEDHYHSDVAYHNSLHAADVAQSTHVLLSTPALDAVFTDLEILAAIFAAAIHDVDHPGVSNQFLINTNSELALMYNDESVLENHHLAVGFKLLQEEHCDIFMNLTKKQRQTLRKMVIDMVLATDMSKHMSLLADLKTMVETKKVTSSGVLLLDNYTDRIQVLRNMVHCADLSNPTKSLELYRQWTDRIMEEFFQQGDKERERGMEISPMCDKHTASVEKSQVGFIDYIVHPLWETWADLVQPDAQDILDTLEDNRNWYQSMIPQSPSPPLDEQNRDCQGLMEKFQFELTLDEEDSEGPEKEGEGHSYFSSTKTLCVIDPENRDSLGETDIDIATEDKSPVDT
# In short: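 The readout is membrane depolarisation from a cAMP-sensing CNG channel, detected with a potential dye at ex 535/em 590. Cells were HEK293-derived (endogenous PDE-IV) at 1000 cells/well, titrated up to 22.9 uM final.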
# [8] = target: Guanine nucleotide-binding protein G(i) subunit alpha-1 (Homo sapiens) (UniProt P63096); assay: qHTS Assay for Inhibitors of RGS12 GoLoco Motif Activity (Green Fluorophore) (AID 879);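 further: negative values mean loss of peptide binding seen as reduced polarization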
# Guanine nucleotide-binding protein G(i) subunit alpha-1 (Homo sapiens), sequence (P63096 whole entry, looked up): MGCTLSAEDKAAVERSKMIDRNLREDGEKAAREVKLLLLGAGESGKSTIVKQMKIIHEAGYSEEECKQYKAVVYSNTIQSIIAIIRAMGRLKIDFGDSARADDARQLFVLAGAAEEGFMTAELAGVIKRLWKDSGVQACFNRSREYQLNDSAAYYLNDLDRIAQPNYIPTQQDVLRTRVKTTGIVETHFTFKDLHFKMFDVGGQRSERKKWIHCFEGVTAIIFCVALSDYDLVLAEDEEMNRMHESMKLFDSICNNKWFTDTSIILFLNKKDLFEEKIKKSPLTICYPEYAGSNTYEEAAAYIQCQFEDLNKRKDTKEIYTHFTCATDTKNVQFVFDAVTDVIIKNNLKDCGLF
# In short: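 A drop in FITC polarization marked displacement of the FITC-tagged RGS12 GoLoco peptide (10 nM) from Gαi1 (50 nM). Compounds were incubated 10 min at room temperature in Tris pH 7.5 buffer containing 150 mM NaCl, 0.1 mM GDP and 0.05% NP40; unlabeled peptide titration served as control.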
# [9] = target: Muscarinic acetylcholine receptor M1 (Rattus norvegicus) (UniProt P08482); assay: qHTS Assay for Antagonists of Acetylcholine Muscarinic M1 Receptor: Measurement of IP-One Response (AID 944); further: nearly all actives have a fitted effect of over 75% in size
# Muscarinic acetylcholine receptor M1 (Rattus norvegicus), sequence (P08482 whole entry, looked up): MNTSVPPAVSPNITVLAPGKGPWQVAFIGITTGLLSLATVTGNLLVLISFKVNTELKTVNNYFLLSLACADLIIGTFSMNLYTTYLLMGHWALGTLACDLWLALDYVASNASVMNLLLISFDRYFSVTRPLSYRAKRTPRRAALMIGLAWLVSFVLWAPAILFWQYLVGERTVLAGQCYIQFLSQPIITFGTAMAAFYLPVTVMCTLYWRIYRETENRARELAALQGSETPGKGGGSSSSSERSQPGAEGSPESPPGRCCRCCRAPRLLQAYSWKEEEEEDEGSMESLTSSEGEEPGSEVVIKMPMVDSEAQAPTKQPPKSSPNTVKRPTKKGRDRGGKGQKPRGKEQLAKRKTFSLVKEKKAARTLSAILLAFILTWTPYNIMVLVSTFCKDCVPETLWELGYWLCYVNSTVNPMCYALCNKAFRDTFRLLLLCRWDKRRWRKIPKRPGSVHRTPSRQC
# In short: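 Antagonism was measured as loss of carbachol-driven (EC80) IP1 accumulation in CHO cells carrying rat M1, using a homogeneous IP-One TR-FRET kit read at 620 and 665 nm.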
# [10] = target: Pyruvate kinase (Leishmania mexicana) (UniProt Q27686); assay: qHTS Validation Assay for Inhibitors of Leishmania Mexicana Pyruvate Kinase (AID 945)
# Pyruvate kinase (Leishmania mexicana), sequence (Q27686 2-499 E452W): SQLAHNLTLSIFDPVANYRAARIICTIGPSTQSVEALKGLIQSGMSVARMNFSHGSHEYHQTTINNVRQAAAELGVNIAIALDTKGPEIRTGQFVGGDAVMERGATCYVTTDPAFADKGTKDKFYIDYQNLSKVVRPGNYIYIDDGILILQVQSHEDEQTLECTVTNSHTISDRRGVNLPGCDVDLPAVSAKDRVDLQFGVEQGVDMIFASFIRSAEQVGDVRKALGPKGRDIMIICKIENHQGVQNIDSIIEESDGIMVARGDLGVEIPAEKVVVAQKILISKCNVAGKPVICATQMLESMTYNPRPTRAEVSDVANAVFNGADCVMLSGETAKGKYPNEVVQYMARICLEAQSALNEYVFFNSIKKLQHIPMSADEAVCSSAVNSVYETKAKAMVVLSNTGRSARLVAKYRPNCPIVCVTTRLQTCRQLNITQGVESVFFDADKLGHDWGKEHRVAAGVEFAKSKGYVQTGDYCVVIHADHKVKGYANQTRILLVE
# In short: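 qHTS eight-point titrations against 0.2 nM LmPYK (E451W) in imidazole buffer pH 7.2 with 0.5 mM PEP, 0.1 mM ADP; 1 h, room temperature. Readout: PKLight luminescence, normalized to neutral DMSO wells.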
# [11] = target: Pyruvate kinase PKM (Homo sapiens) (UniProt P14618); assay: qHTS Assay for Activators of Human Muscle Pyruvate Kinase (AID 954; active means well fitted curve in the direction sought with a large enough effect, not every such curve was filed as active)
# Pyruvate kinase PKM (Homo sapiens), sequence (P14618 whole entry, looked up): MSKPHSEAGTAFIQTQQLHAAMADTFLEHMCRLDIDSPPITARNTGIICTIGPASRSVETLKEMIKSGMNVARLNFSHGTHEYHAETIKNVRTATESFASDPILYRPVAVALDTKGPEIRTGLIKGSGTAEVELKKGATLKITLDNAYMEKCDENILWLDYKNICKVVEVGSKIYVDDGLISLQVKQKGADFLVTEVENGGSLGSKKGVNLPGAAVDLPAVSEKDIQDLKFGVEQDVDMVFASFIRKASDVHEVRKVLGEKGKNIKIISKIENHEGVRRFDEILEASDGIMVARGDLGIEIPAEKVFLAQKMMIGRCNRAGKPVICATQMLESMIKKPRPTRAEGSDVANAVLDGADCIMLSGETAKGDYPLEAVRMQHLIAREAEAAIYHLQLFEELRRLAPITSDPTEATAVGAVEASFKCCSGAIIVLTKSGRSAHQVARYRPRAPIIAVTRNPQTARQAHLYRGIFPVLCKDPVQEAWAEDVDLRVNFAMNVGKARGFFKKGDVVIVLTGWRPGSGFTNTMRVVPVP
# In short: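 PKM2, human, >95% pure, 0.1 nM; PEP 0.5 mM (Km), ADP 0.1 mM; 50 mM imidazole pH 7.2, 50 mM KCl, 0.01% Tween 20, 0.05% BSA; 1 h RT; luciferase luminescence readout.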
# [12] = target: Alpha-galactosidase (Coffea arabica) (UniProt Q42656); assay: Counterscreen for Glucocerebrosidase Inhibitors: qHTS Assay for Coffee Bean alpha-Galactosidase at pH 4.5 (AID 957)
# Alpha-galactosidase (Coffea arabica), sequence (Q42656 whole entry, looked up): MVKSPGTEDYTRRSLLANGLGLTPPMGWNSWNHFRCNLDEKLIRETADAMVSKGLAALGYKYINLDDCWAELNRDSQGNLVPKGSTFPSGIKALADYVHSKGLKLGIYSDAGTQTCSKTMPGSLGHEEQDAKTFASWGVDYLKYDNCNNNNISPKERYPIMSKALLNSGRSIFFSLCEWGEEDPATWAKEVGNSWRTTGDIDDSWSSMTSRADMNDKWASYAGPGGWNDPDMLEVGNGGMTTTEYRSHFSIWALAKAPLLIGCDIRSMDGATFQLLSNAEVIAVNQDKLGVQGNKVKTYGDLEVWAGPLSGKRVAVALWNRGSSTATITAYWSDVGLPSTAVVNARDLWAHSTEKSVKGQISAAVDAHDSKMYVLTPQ
# In short: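 Quantitative HTS of compounds (0.7 nM to 77 uM) against coffee bean alpha-galactosidase at pH 4.5, measuring 4-methylumbelliferone fluorescence released from 80 uM substrate.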
# [13] = target: alpha-glucosidase (Oryza sativa, rice) (UniProt Q653V4); assay: Counterscreen for Glucocerebrosidase Inhibitors: qHTS Assay for Rice alpha-Glucosidase at pH 5.0 (AID 997)
# In short: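 Endpoint fluorogenic assay at pH 5.0: compounds (0.7 nM to 77 uM) titrated against 4 nM rice enzyme and 400 uM 4-MU-alpha-glucoside for 20 min at room temperature; NaOH/glycine stop, read ex 365/em 440 nm, Hill-fitted AC50.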
# [14] = target: Alpha-galactosidase (Coffea arabica) (UniProt Q42656); assay: Counterscreen for Glucocerebrosidase Inhibitors: qHTS Assay for Coffee Bean alpha-Galactosidase at pH 5.9 (AID 998)
# In short: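 Fluorogenic 4-MU substrate hydrolysis, 80 uM substrate and 2 nM coffee bean alpha-galactosidase, pH 5.9 citrate buffer, 20 min at room temperature, then NaOH/glycine stop. Titration 0.7 nM–77 uM, normalized to no-enzyme and enzyme controls, AC50 via Hill equation.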
# [15] = qHTS Assay for Lipid Storage Modulators (AID 1519; calls by dose curve); conditions: Drosophila S3 cells, BODIPY lipid droplet/cell ratio, laser cytometry, cells loaded with oleic acid
# In short: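 Cells seeded at 5,000 per well were treated with compounds over a concentration series and loaded with oleic acid (400 uM, as added). Lipid droplet fluorescence (488 nm excitation, 500-530 nm channel) was read by laser-scanning cytometry and normalized to 20 uM Triacsin C.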
# [16] = target: DNA dC->dU-editing enzyme APOBEC-3G (Homo sapiens) (UniProt Q9HC16); assay: qHTS for inhibitors of Vif-A3G interactions: Validation (AID 588379)
# DNA dC->dU-editing enzyme APOBEC-3G (Homo sapiens), sequence (Q9HC16 whole entry, looked up): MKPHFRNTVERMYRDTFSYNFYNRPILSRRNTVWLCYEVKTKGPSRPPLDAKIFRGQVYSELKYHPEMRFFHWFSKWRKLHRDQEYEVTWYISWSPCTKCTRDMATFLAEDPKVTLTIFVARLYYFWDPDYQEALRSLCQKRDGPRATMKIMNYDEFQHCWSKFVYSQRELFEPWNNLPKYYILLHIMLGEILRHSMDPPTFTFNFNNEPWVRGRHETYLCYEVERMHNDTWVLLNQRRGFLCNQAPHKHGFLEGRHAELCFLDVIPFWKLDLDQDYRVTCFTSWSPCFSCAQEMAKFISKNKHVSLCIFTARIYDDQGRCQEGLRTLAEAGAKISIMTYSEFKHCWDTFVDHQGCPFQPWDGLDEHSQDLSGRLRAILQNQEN
# In short: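 Yellow fluorescence (Ex 488, Em 500-530) of Vif-coexpressing HeLa A3G-eYFP cells, scanned by Acumen cytometer, reports blocked A3G degradation. Cells plated at 700/well overnight at 37 deg C before compound addition, then a further overnight compound incubation at 37 deg C.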
# [17] = test system: Zika virus NS2B-NS3 protease; assay: Primary screen GU AMC qHTS for Zika virus inhibitors (AID 1347154); further: nearly all actives have a fitted effect of over 70% in size
# In short: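 Fluorogenic AMC-substrate cleavage by noncovalent NS2B-NS3 protease complex (25 nM, pH 8.0 Tris buffer with Tween 20) followed for 15 minutes at room temperature (~20% conversion). Percent inhibition from ex340/em450 signal change, fitted by 4-parameter Hill equation.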
# [18] = Primary qHTS for small molecule stabilizers of the endoplasmic reticulum resident proteome: Secreted ER Calcium Modulated Protein (SERCaMP) assay (AID 1508630)
# In short: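 The SH-SY5Y reporter protocol was run at 3 concentrations up to 38.3 uM (primary) or 11 concentrations (follow-up): 16 h compound, 100 nM thapsigargin for 4 h, then extracellular luciferase luminescence.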
# [19] = target: Ubiquitin carboxyl-terminal hydrolase 1 (Homo sapiens) (UniProt O94782); assay: Inhibitors of USP1/UAF1: Pilot qHTS (AID 504865);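 further: rhodamine fluorescence freed from ubiquitin-rhodamine substrate followed over time; top concentration of the series differs between compounds; nearly all actives have a fitted effect of over 35% in size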
# In short: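 In 50mM HEPES pH 7.8 containing 0.5mM EDTA, 1mM TCEP, 0.1 mg/ml BSA and 0.01% Tween-20, 1nM USP1/UAF1 is exposed to compound for 15 min, then Ub-Rho (150nM final) is added and fluorescence is read over time.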
# [20] = measured here: cell count channel max response
# [21] = measured here: lipid channel max response
compound,measurement,setting,value
N[C@H](CP(=O)(O)O)C(=O)O,outcome,[1],inactive
same,Potency,[2],inactive
same,outcome,[3],inactive
same,Potency,[4],> 46 µM (inactive)
same,Potency,[5],> 46 µM (inactive)
same,outcome,[6],inactive
same,Potency,[7],inactive
same,outcome,[8],inactive
same,Potency,[9],inactive
same,outcome,[10],inactive
same,outcome,[11],inactive
same,outcome,[12],inactive
same,outcome,[13],inactive
same,outcome,[14],inactive
same,"activity change, negative = inhibition",[15]; at 57.5 µM (top of the series),-5.82% (inactive)
same,max response,[15]; [20],12.7%
same,max response,[15]; [21],11.5%
same,Potency,[16],inactive
same,Potency,[17],inactive
same,Potency,[18],inactive
CCOc1cncc(/C=C/CCNC)c1,Potency,[17],inactive
same,Potency,[18],inactive
C[C@]12N[C@@H](Cc3ccccc31)c1ccccc12,outcome,[1],inactive
same,Potency,[2],inactive
same,outcome,[3],inactive
same,outcome,[6],inactive
same,Potency,[7],inactive
same,"activity change, negative = inhibition",[15]; at 25.7 µM (top of the series),1.12% (inactive) and -0.257% (inactive)
same,"activity change, negative = inhibition",[15]; at 57.5 µM (top of the series),2.32% (inactive) and -0.0802% (inactive)
same,max response,[15]; [20],11.5% [middle of 4 runs]
same,max response,[15]; [21],12.1% [middle of 4 runs]
same,Potency,[19],inactive
same,Potency,[16],inactive
same,Potency,[17],inactive
same,Potency,[18],inactive
C=CCN1CCC23c4c5ccc(O)c4OC2/C(=N/N=C2\CCC4(O)C6Cc7ccc(O)c8c7C4(CCN6CC=C)C2O8)CCC3(O)C1C5 (centres undefined),Potency,[17],inactive
same,Potency,[18],inactive
CC[C@]1(C2=NCCN2)Cc2ccccc2O1,outcome,[1],inactive
same,Potency,[2],inactive
same,outcome,[6],inactive
same,outcome,[8],inactive
same,Potency,[9],inactive
same,outcome,[10],inactive
same,outcome,[11],inactive
same,outcome,[12],inactive
same,outcome,[13],inactive
same,outcome,[14],inactive
same,"activity change, negative = inhibition",[15]; at 57.5 µM (top of the series),2.09% (inactive)
same,max response,[15]; [20],4.62%
same,max response,[15]; [21],7.07%
same,Potency,[16],inactive
same,Potency,[17],inactive
same,Potency,[18],inactive
O=C(NC1CCCCC1)c1cn(CCN2CCOCC2)c2cc(Cl)ccc2c1=O,Potency,[17],inactive
same,Potency,[18],inactive
CN1C(=O)CCS(=O)(=O)[C@H]1c1ccc(Cl)cc1,outcome,[1],inactive
same,Potency,[2],inactive
same,outcome,[3],inactive
same,Potency,[5],> 46 µM (inactive)
same,outcome,[6],inactive
same,Potency,[7],inactive
same,outcome,[8],inactive
same,Potency,[9],inactive
same,outcome,[10],inactive
same,outcome,[11],inactive
same,outcome,[12],inactive
same,outcome,[13],inactive
same,outcome,[14],inactive
same,"activity change, negative = inhibition",[15]; at 57.5 µM (top of the series),-2.49% (inactive)
same,max response,[15]; [20],-1.62%
same,max response,[15]; [21],2.79%
same,Potency,[16],inactive
same,Potency,[17],inactive
same,Potency,[18],inactive
